# Results from paper PMC4336329 (PLoS ONE, 2015).
# Among all 310,000 compounds or so, about 14,000 (4.5%) showed an effect of 50% or more. Effects have a minus sign here. The sample as a whole holds a higher share of strong results than the screen did.
# Biological target: human ether-à-go-go-related gene (hERG) potassium channel (human, UniProt Q12809)
# Test: primary screen, population patch clamp on CHO cells stably expressing hERG; higher = less effect of the substance
# 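Also: peak tail current of the secondary pulse compared with the same well before compound.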
# human ether-à-go-go-related gene (hERG) potassium channel, sequence (Q12809 whole entry, looked up): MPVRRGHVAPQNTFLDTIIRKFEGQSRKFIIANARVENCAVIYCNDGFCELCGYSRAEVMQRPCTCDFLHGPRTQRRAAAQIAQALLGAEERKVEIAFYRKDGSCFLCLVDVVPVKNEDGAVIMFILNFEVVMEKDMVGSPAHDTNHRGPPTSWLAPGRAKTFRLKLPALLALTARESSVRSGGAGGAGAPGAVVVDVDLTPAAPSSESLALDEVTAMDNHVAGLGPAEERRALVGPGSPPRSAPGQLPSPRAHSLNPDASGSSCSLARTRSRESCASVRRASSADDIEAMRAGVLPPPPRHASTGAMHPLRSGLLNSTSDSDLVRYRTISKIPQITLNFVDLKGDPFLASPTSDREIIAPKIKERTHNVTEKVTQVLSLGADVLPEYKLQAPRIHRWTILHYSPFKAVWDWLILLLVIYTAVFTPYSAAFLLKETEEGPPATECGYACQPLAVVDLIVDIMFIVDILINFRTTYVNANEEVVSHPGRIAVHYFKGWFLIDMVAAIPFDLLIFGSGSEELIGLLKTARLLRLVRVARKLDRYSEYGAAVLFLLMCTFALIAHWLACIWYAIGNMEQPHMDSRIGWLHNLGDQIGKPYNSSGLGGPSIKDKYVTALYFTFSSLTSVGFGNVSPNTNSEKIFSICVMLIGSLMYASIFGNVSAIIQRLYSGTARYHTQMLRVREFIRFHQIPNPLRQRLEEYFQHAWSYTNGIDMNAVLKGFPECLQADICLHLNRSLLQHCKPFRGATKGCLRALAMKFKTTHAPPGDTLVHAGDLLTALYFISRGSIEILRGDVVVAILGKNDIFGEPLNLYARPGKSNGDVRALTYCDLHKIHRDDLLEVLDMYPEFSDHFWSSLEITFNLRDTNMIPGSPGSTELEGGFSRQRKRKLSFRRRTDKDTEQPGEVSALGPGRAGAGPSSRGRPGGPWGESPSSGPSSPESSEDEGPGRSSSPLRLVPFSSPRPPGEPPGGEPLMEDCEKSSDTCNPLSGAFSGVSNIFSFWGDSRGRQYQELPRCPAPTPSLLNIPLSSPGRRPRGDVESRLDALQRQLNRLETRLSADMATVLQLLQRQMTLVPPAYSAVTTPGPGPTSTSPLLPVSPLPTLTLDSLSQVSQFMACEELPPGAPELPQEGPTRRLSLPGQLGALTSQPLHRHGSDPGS
row,Compound,"hERG current change (%, negative = inhibition) at 10uM [%]"
1,COc1cccc(Cn2cc(C)cc(NC(=O)NCc3ccccc3)c2=O)c1,11.9
2,O=C(Nc1ccc2c(c1)OCO2)c1cc(-c2cccc(O)c2)on1,-63.1
3,COc1cc(CN2CCC(C(=O)NCCC(C)C)CC2)ccc1OCc1ccccc1.O=C(O)C(=O)O,-67.8
4,O=C1NC2=C(CCc3ccccc32)C(c2ccccc2)N1 (stereo not drawn),-20.8
5,CCOc1cc(/C=C2/C(=O)ON=C2C)ccc1OCc1ccccc1F,10.6
6,CCN(CC)CCOC(=O)C(Cc1ccco1)Cc1cccc2ccccc12.O=C(O)C(=O)O (stereo not drawn),-76.8
7,CCC(c1nnnn1Cc1ccc(F)cc1)N1CCN(C)CC1 (stereo not drawn),-1.38
8,COc1ccc([N+](=O)[O-])cc1N(CC(O)CN1CCCCC1)S(=O)(=O)c1ccc(C)cc1 (stereo not drawn),-42.7
9,CCOc1ccc(-n2ccnc2SCC(=O)Nc2nnc(CC)s2)cc1,-11.9
10,CC(C)CCn1c(CN2CCN(Cc3ccccc3)CC2)nc2c1c(=O)[nH]c(=O)n2C,-17.6
11,CC(CCc1ccccc1)NCC(O)COc1ccccc1 (stereo not drawn),-73.4
12,CCOC(=O)c1cc(NC(=O)N(CC)CC)c(C)nc1C,5.59
13,CCn1c(SCc2ccc(OC)c(F)c2)nc2ccccc2c1=O,23.4
14,COC(C(=O)Nc1ccnn1C1CCN(Cc2nccs2)CC1)c1ccccc1 (stereo not drawn),0.847
15,CCOc1ccccc1OCC(=O)Nc1c(C)n(C)n(-c2ccccc2)c1=O,-6.05
16,CN(C)C(=O)N1CCNCC1.Cl,12.8
17,CCCCc1cc(=O)oc2cc(OC(C)C(=O)NCc3ccccn3)c(Cl)cc12 (stereo not drawn),-13.6
18,CCC(C)NC(=O)c1cn(CC)c2cc(N3CCN(C(=O)c4ccco4)CC3)c(F)cc2c1=O (stereo not drawn),-55.2
19,CCOc1cc2c(cc1OCC)-n1cccc1C(c1cccc(F)c1)NC2.Cl (stereo not drawn),-14.8

row,Compound,"hERG current change (%, negative = inhibition) at 10uM [%]"
1,COc1ccc(-c2cc3nc(C)cc(NCCO)n3n2)cc1,-33.6
2,O=C(C1CCN(S(=O)(=O)c2ccc(F)cc2)CC1)N1CCOCC1,15.3
3,Cc1cc(=O)oc2cc(OCC(=O)N3CCN(Cc4ccc5c(c4)OCO5)CC3)ccc12,-42.9
4,O=C(NC1CCN(C(=O)c2cccs2)CC1)c1ccccc1,-19.3
5,CCCCn1c2ccc(F)cc2c2nnc(SCCN3CCOCC3)nc21,-55.4
6,COC(=O)C1=C(c2ccc3ccccc3c2)C[C@@H]2CC[C@H]1N2C(=O)NCCCOC(C)C,-7.68
7,CC(C)C(=O)Nc1cccc(C(=O)Nc2ccc(S(=O)(=O)Nc3nccs3)cc2)c1,8.32
8,CCN1C(=O)[C@H]2[C@@H](c3ccc(C)cc3)N3C(=O)N(c4ccc(C(F)(F)F)cc4)C(=O)[C@@]3(Cc3ccccc3)[C@H]2C1=O,16.3
9,COc1ccc(C(=O)N/N=C(/C)c2cccc(NC(=O)c3ccncc3)c2)cc1OC,8.48
10,COC(=O)CCCC1=CC2=CC(=O)C(C)(OC(=O)c3cccs3)C(=O)C2=CN1Cc1ccc2c(c1)OCO2 (stereo not drawn),-7.74
11,CC(C)NC(=O)CCCc1cn(C)c2ccccc12,18.1
12,O=C(COc1ccc(Br)cc1Cl)NC1CCCCC1,9.84
13,CN(C)/C=C(\C#N)S(=O)(=O)c1ccccc1,9.4
14,COC(=O)c1ccc(OCCCCN2CC(C)OC(C)C2)cc1.O=C(O)C(=O)O (stereo not drawn),-20
15,C[C@H]1CN=C(N(C)C)N1CCCCc1ccccc1,-25.5
16,CC(C)Nc1ccc(Cl)cc1[N+](=O)[O-],14.3
17,Clc1ccc(Cn2ncc3c(N4CCOCC4)ncnc32)cc1,-16.2
18,Cc1cc(=O)n2c3ccccc3n(CC(O)CN3CCCCC3)c2c1C#N (stereo not drawn),-53.2
19,COCCn1c(Cc2ccccc2)nnc1SCC(=O)N1CCCCC1C (stereo not drawn),7.49

row,Compound,"hERG current change (%, negative = inhibition) at 10uM [%]"
1,S=C(NC1CCCC1)N1CCN(c2ccc(Cl)cc2)CC1,-13.6
2,Cc1ccc(N(CC(=O)N2CCOCC2)S(=O)(=O)c2ccccc2)cc1,-2.35
3,CCC(CC)COC(=O)C(C#N)c1nc2ccccc2nc1N1CCN(CC)CC1 (stereo not drawn),-72.7
4,COCCNC(=O)c1ccc(N2CC3CC(C2)c2cccc(=O)n2C3)c([N+](=O)[O-])c1 (stereo not drawn),21.4
5,C=CCn1c(=N)c(C#N)cc2c(=O)n3ccccc3nc21,-35.3
6,Cc1nn2c(COc3ccc(NC(=O)c4ccccc4)cc3)nnc2c2ccccc12,4.38
7,COc1ccc(CCNCc2ccc(Br)cc2)cc1OC.O=C(O)C(=O)O,-62.9
8,CCOC(=O)c1cnc(SC)nc1Oc1cccc(NS(=O)(=O)c2ccc(C)cc2)c1,-6.83
9,CC(C)(C)c1ccc(S(=O)(=O)N(CCCN2CCOCC2)Cc2cccs2)cc1.O=C(O)C(=O)O,-33.4
10,Cc1cc(=O)oc2cc(OC(C)C(=O)NC3CCN(Cc4ccccc4)CC3)ccc12 (stereo not drawn),-79.2
11,CC(C)CCCN1C(N(C)C)=NC[C@@H]1Cc1ccccc1,-24.9
12,CS(=O)(=O)N(CC(=O)N1CCN(Cc2ccccc2)CC1)c1cccc(Cl)c1,-63.8
13,O=c1[nH]c2ccccc2c2nc(-c3cccc(S(=O)(=O)N4CCCC4)c3)nn12,21.2
14,C=C1C(=O)O[C@H]2C1CC[C@@](C)(O)C13C=CC(C)(C21)C1(C3)C(=O)O[C@@H]2C3C(C)=CCC3[C@](C)(O)C[C@H](OC(C)=O)C21 (stereo partly drawn),2.81
15,O=C(COC(=O)c1ccc(Cl)c(S(=O)(=O)N2CCCC2)c1)NCc1cccs1,-39.8
16,CCC(/C=C1\Sc2ccc(OC)cc2N1CC)=C\c1sc2ccc(OC)cc2[n+]1CCCS(=O)(=O)[O-],15
17,O=[N+]([O-])c1ccc(NC(=S)N2CCN(c3ccccc3)CC2)cc1,-11.4
18,CCCC1S/C(=N/N=C/c2ccc(C)cc2)N(Cc2ccc(OC)cc2)C1=O (stereo not drawn),9.81
19,COc1cc(/C=N/NC(=S)NCCc2ccccc2)cc(OC)c1OC,8.26
